VHR inh abs: DUSP3 (human) phosphatase inhibition; recombinant VHR phosphatase, pNPP absorbance; inhibition, % at 13.3 µM; hit rate 0.52% among 290,000; AID 1654; in the data active = inhibition above about 50%
Target sequence (P51452 whole entry, looked up): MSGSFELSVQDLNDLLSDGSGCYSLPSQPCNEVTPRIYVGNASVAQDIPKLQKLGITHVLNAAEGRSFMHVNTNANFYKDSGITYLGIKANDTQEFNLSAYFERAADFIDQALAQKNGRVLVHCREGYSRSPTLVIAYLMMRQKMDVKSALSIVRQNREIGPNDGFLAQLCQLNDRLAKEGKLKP
PfHsp40 rescue: rescue of PfHsp40-mediated yeast toxicity; S. cerevisiae expressing PfHsp40, growth rescue, ATP luminescence; growth rescue, % at 12.5 µM; hit rate 0.68% among 340,000; AID 504582; in the data active = growth rescue above about 28%, passing the limit was not always enough; inconclusive = no clear call, values can overlap the other calls;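 also: yeast W303a lacking pdr1 and pdr3 grown in galactose medium; growth measured after three days at 30 °C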
Sa ugtP lethal: compounds lethal to S. aureus RN4220 ugtP deletion mutant | OD600 growth, 16 h | growth inhibition, % (no concentration beside the values) | hit rate 0.54% among 330,000 | AID 1259309; in the data active = growth inhibition above about 68%;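 also: plate controls were untreated wells for no effect and antibiotic for full effect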
RN4220 kill: kills Staphylococcus aureus RN4220; AID 1259311; hit rate 0.33% among 330,000; S. aureus RN4220 growth, OD600, 16 h; inhibition, % (test concentration not listed); in the data active = inhibition above about 85%;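 also: plate controls were untreated cells for no effect and reference antibiotic for full effect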
PriA SSB inh: blocks PriA binding to SSB C-terminal tail; AlphaScreen SSBct-PriA binding, biotinylated peptide; inhibition, % at 33 µM; hit rate 0.6% among 430,000; AID 1272365; in the data active = inhibition mostly above about 37%, no sharp cut-off; inactive = mostly below about 20%;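 also: plate controls were negative control peptide for no effect and reference peptide for full effect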
Mtb hypoxia rep: Mtb hypoxia fluorescent reporter inhibition. M. tuberculosis hypoxia-regulated fluorescent reporter, fluorescence. fluorescence inhibition, % (no concentration beside the values). hit rate 0.1% among 300,000. AID 1159583; in the data active = fluorescence inhibition mostly above about 23%, no sharp cut-off; inactive = mostly below about 17%
Numbers without * were called inactive; i = inactive; u = inconclusive; x = no result given. Rows were chosen to be rich in hits. Some 1.8% of all compounds tested hit in one or more screens of this group.

SMILES	VHR inh abs	PfHsp40 rescue	Sa ugtP lethal	RN4220 kill	PriA SSB inh	Mtb hypoxia rep
O=C(COC(=O)c1ccc([N+](=O)[O-])o1)Nc1ccc(N2CCOCC2)cc1	x	95*	12	8	-11	x
Cc1ccc(C)c(NC(=O)CSc2n[nH]c(-c3ccccn3)n2)c1	17	0	-5	-1	80*	3
O=C(/C(=N/N=C/c1ccc(O)c(O)c1O)c1ccccc1)c1ccccc1	5	520*	x	x	x	x
CCOc1ccc(-c2csc(SCc3ccc(C(=O)NCc4ccccn4)o3)n2)cc1	x	x	x	x	14*	x
O=C(Cn1c(SCC(=O)N2CCCc3ccccc32)nc2ccccc21)N1CCCC1	53*	0	1	-1	-3	2
O=C(NNC(=O)c1cc2cc(Br)ccc2oc1=O)c1ccc(O)cc1O	60*	1	-26	12	2	4
O=C(CSc1ccc(-c2ccccn2)nn1)NCc1ccco1	x	x	x	x	71*	x
Cc1cccc(OCCn2cnc(Cl)c2Cl)c1	17	6	5	2	40*	2
COc1cc2ncc(C(=O)c3ccccc3)c(N3CCN(Cc4ccccc4)CC3)c2cc1OC	-2	54*	14	-6	2	-11
COc1nccnc1OC1CCN(C(=O)N2CCNC2=O)C1 (stereo unspecified)	x	x	x	x	-18	x
CCN(CC)S(=O)(=O)c1ccc(-c2nnc(SCc3nnc(-c4ccc(C)cc4)o3)n2CC)cc1	21	45*	-4	7	0	-9
CCCCN1C(=N)N([C@@H](C)CN2CCC[C@H]2CN2C(N)=NC[C@H]2CC(C)C)C[C@H]1[C@H](C)CC	x	1	x	x	-11	x
O=C(Cc1ccc(F)cc1)N1CCC(N2CCC[C@@H]2COCc2ccccc2)CC1	x	x	x	x	1	x
O=C(O)c1ccccc1N=Nc1c(O)[nH]c2ccc([N+](=O)[O-])cc12	44	-1	0	1	-17	-3
CN(C)C(=O)CSc1nc(-c2ccccc2)c(-c2ccccc2)o1	51*	8	20	6	7	11
CN1CC(C(N)=O)CC1=O (stereo unspecified)	x	x	x	x	3	x
O=C(NC(=S)NCc1ccccc1)c1cccc(Cl)c1	4	29*	36	-7	-22	11
COc1ccc(CNn2c(-c3cccc(C)c3)nc3ccccc3c2=O)cc1OC	13	-1	7	5	-11	7
Cc1ccc2nc(N3C(=O)C(O)=C(C(=O)c4ccc(C)o4)C3c3ccc(O)cc3)sc2c1 (stereo unspecified)	x	-1	87*	44	-1	0
CCOC(=O)N1CCN(C(=O)c2csc(Nc3ccc(OC(F)F)cc3)n2)CC1	x	x	x	x	6	x
COc1cc2ccccc2cc1C(=O)N(CCN(C)C)c1nc2ccc(C)cc2s1	11	2	-17	-13	36	2
O=C(NCCn1ccnc1-c1ncccn1)Nc1cccs1	x	x	x	x	124*	x
O=C(CSc1n[nH]c(-c2ccncc2)n1)Nc1cccc(Cl)c1	x	x	x	x	30	x
C[n+]1cn(Cc2ccc(C#N)cc2)c2ccccc21	53*	3	5	4	9	2
CCC(COC)Oc1cc(NCc2ccccc2)c2ncn(C(C)C)c2c1 (stereo unspecified)	x	0	-8	8	63*	6
SMILES	VHR inh abs	PfHsp40 rescue	Sa ugtP lethal	RN4220 kill	PriA SSB inh	Mtb hypoxia rep
COc1cccc(-c2ccc(C#N)c(SCC(=O)NCCc3cccc(Cl)c3)n2)c1	21	-1	85*	5	-10	-3
Cc1onc(-c2ccccc2)c1C(=O)NC(=S)NNC(=O)c1ccccc1O	2	u	34	61	64*	-1
COc1ccc(CC(=O)NCCn2nc(-c3cccs3)ccc2=O)cc1OC	x	x	x	x	3	x
Cc1cc(/C=C(\C#N)C(=O)NCc2ccccc2)cc(C)c1O	52*	0	1	4	4	7
Cc1cccc(Nc2ccc(C(=O)O)cc2[N+](=O)[O-])c1C	53*	-2	-3	6	6	6
O=C(Nc1nc(-c2ccccn2)cs1)c1ccccc1Br	x	x	x	x	91*	x
O=C(CCCn1nc(-c2cccs2)ccc1=O)N1CCc2ccccc21	x	x	x	x	-1	x
O=C(NN=Cc1ccc(OCc2ccccc2)cc1)c1ccncc1	x	x	4	6	0	36*
Cc1ccc(C)c(NC(=O)CSc2ncccn2)c1	x	x	x	x	-7	x
CCNC(=S)NNC(=O)c1ccccn1	-2	-1	3	7	92*	-4
COc1ccccc1/C=C(/CC(=O)NCc1ccccc1)c1nc2ccccc2s1	54*	-1	17	-1	-44	0
CC(=O)Nc1ccc(NC(=O)c2cccc3ccccc23)cc1	60*	-1	7	3	-8	4
COC(=O)Nc1ccc(S(=O)(=O)N2CCCC(Cc3nc(C4CC4)no3)C2)cc1 (stereo unspecified)	x	x	x	x	-2	x
CC1CCCC(C)N1CCCNC(=O)c1ccc2c(c1)NC(=O)c1ccccc1S2 (stereo unspecified)	58*	-1	-6	-3	4	-4
CCOc1cc(C=NNC(=O)CN(CCc2ccccc2)S(=O)(=O)c2ccc(NC(C)=O)cc2)ccc1O	x	x	x	x	-1	x
CNC(=O)CC1C(=O)N(Cc2ccccc2)C(=S)N1NC(=O)c1cccc(F)c1 (stereo unspecified)	-2	-1	-3	3	-4	-1
O=S(=O)(O)c1ccc(N=Nc2ccccc2)cc1	36	-1	-4	-3	0	-5
CNC(=O)C(=O)NCC(F)(F)F	x	x	x	x	-4	x
Cc1nnc(NN=Cc2ccc(O)c([N+](=O)[O-])c2)[nH]c1=O	x	x	2	2	-15	6
Cc1cc(C)cc(OCC(=O)N2N=C(c3cccnc3)CC2(O)C(F)(F)F)c1 (stereo unspecified)	32	1	-5	10	-4	2
COc1cnc(-c2ccccn2)nc1N1CCOCC1	x	x	x	x	156*	x
CCSc1ccc(CC(=O)Nc2nc3c(s2)CCCC3)cc1	x	x	x	x	16	x
O=C(NC(c1ccccc1)c1ccccc1)N1CC(Oc2nccs2)C1	x	x	x	x	4	x
Cc1ccc(S(=O)(=O)N2CCCCC2CCNC(=O)C(=O)NCc2ccccc2Cl)cc1 (stereo unspecified)	x	x	x	x	-14	x
CC(C)S(=O)(=O)c1ccc(CC(=O)NC2CC(O)C(CO)C2)cc1 (stereo unspecified)	x	x	x	x	-5	x
SMILES	VHR inh abs	PfHsp40 rescue	Sa ugtP lethal	RN4220 kill	PriA SSB inh	Mtb hypoxia rep
CC(=NNC(=O)c1ccccc1Cl)c1ccccn1	x	x	3	10	9	9
Cc1ccc(SCCC(=O)N2CCOCC2)cc1	10	0	8	3	-5	0
Cc1ccc(C(C)C)c(OCc2nn(CC(=O)c3ccc(OC(F)F)cc3)c3[n+]2CCCCC3)c1	5	-1	95*	100*	1	x
CCOc1ncccc1C(=O)Nc1cc2c(cc1Br)OCCO2	x	-1	15	5	-8	36*
Cc1ccc(Cn2nnc3c(=O)[nH]c(C4CCCN(S(=O)(=O)c5ccccc5F)C4)nc32)cc1 (stereo unspecified)	-29	0	9	4	-2	3
COC(=O)CSc1nnc(CNC(=O)c2cccc(C)c2)n1C	x	x	x	x	-11	x
CSc1nc2cc(Oc3cccc(Cl)c3Cl)c(Cl)cc2[nH]1	26	u	97*	100*	-6	-4
O=C(Cn1cncn1)N1CCCC(Cc2nc(-c3ccsc3)no2)C1 (stereo unspecified)	x	x	x	x	-10	x
O=C(CSc1ncc(-c2ccccc2)n1-c1ccccc1)NCc1ccco1	15	1	30	8	52*	11
CC(=O)c1ccc(N2CCN(c3nc4c(-c5cccc(C)c5)nnn4c4ccc(Cl)cc34)CC2)cc1	x	x	x	x	3	x

Assay outcomes deposited in PubChem BioAssay by several laboratories.
